Data published in the supplement of paper PMC3342239.
Structures can show the parent of a compound that is named as a salt.

Test system: Saccharomyces cerevisiae
Experiment: fraction of cells in G1 phase (DNA content, flow cytometry); higher = more cells with unreplicated DNA (G1 delay)
Details: temperature: 30 C, YPD
Method in brief: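 S. cerevisiae in YPD at 30°C was treated with library drugs, with DMSO-only wells as reference. Sensitized JTY2953 cultures diluted 1∶200 from overnight received a final 20 µg/ml and were fixed after 6–7 h; other runs dosed dividing JTY2953 (fixed 6 h later) or BY4741 (4.33 h later). Ethanol-fixed cells were stained with SYTOX Green and 10,000 events read by flow cytometry. G1 fraction is the Dean-Jett-Fox G1 peak area over G1 plus G2/M areas.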

[1] = JTY2953 pdr5 snq2 (sensitized), drug added to: actively dividing cells, 6 h
[2] = JTY2953 pdr5 snq2 (sensitized), drug added to: cultures diluted from stationary phase, 6-7 h
[3] = BY4741 PDR5+ SNQ2+, drug added to: actively dividing cells, 4.33 h

Clc1ccc(C(Cn2ccnc2)OCc2csc3c(Cl)cccc23)c(Cl)c1 (stereo unspecified) [Sertaconazole] (45.6852 µM)
fraction of cells in G1 phase [1]: 0.3
fraction of cells in G1 phase [2]: 0.869

O=c1[nH]c2ccccc2n1CCCN1CCN(C(c2ccccc2)c2ccccc2)CC1 [Oxatomide] (46.886 µM)
fraction of cells in G1 phase [3]: 0.433
fraction of cells in G1 phase [1]: 0.791
fraction of cells in G1 phase [2]: 0.836

Fc1ccc([C@@H]2CCNC[C@H]2COc2ccc3c(c2)OCO3)cc1 [Paroxetine HCl] (60.7211 µM)
fraction of cells in G1 phase [3]: 0.468
fraction of cells in G1 phase [2]: 0.387

CC(C)(C)C(=O)C(Oc1ccc(Cl)cc1)n1ccnc1 (stereo unspecified) [Climbazole] (68.3135 µM)
fraction of cells in G1 phase [3]: 0.496
fraction of cells in G1 phase [1]: 0.833
fraction of cells in G1 phase [2]: 0.719

CCCCCCCCCCCCCCCCOP(=O)([O-])OCC[N+](C)(C)C [Miltefosine] (49.0703 µM)
fraction of cells in G1 phase [1]: 0.596
fraction of cells in G1 phase [2]: 0.858

CC(=O)N1CCN(c2ccc(OCC3COC(Cn4ccnc4)(c4ccc(Cl)cc4Cl)O3)cc2)CC1 (stereo unspecified) [Ketoconazole] (37.6334 µM)
fraction of cells in G1 phase [3]: 0.507
fraction of cells in G1 phase [1]: 0.84
fraction of cells in G1 phase [2]: 0.747

CC1=C(/C=C/C(C)=C/C=C/C(C)=C/C(=O)Nc2ccc(O)cc2)C(C)(C)CCC1 [Fenretinide] (51.0779 µM)
fraction of cells in G1 phase [3]: 0.462
fraction of cells in G1 phase [1]: 0.681
fraction of cells in G1 phase [2]: 0.604

CC(=O)OCC1OC([S-])C(OC(C)=O)C(OC(C)=O)C1OC(C)=O.CC[PH+](CC)CC.[Au+] (stereo unspecified) [Auranofin] (29.4771 µM)
fraction of cells in G1 phase [3]: 0.52
fraction of cells in G1 phase [1]: 0.959
fraction of cells in G1 phase [2]: 0.709

CCN(CC)CCOc1ccc(C(=C(Cl)c2ccccc2)c2ccccc2)cc1 [Clomiphene citrate] (49.2645 µM)
fraction of cells in G1 phase [1]: 0.388
fraction of cells in G1 phase [2]: 0.88

CCC(C)(C)c1ccc(CC(C)CN2C[C@@H](C)O[C@@H](C)C2)cc1 (stereo partly specified) [Amorolfine] (62.9883 µM)
fraction of cells in G1 phase [1]: 0.367
fraction of cells in G1 phase [2]: 0.841

OCCN1CCN(CCCN2c3ccccc3Sc3ccc(C(F)(F)F)cc32)CC1 [Fluphenazine 2HCl] (45.711 µM)
fraction of cells in G1 phase [1]: 0.327
fraction of cells in G1 phase [2]: 0.862

CCC(C)n1ncn(-c2ccc(N3CCN(c4ccc(OCC5COC(Cn6cncn6)(c6ccc(Cl)cc6Cl)O5)cc4)CC3)cc2)c1=O (stereo unspecified) [Itraconazole] (28.3427 µM)
fraction of cells in G1 phase [3]: 0.493
fraction of cells in G1 phase [1]: 0.751
fraction of cells in G1 phase [2]: 0.667

COc1ccc(CN2CCN(C(c3ccc(F)cc3)c3ccc(F)cc3)CC2)c(OC)c1OC [Lomerizine HCl] (42.685 µM)
fraction of cells in G1 phase [1]: 0.558
fraction of cells in G1 phase [2]: 0.638

CCOC(=O)N1CCC(=C2c3ccc(Cl)cc3CCc3cccnc32)CC1 [Loratadine] (52.2338 µM)
fraction of cells in G1 phase [1]: 0.448
fraction of cells in G1 phase [2]: 0.778

CC(=O)[C@H]1CC[C@H]2[C@@H]3CCC4=CC(=O)CC[C@]4(C)[C@H]3CC[C@]12C [Progesterone] (63.5987 µM)
fraction of cells in G1 phase [3]: 0.501
fraction of cells in G1 phase [1]: 0.693
fraction of cells in G1 phase [2]: 0.607

CCN(CC)C(=S)SSC(=S)N(CC)CC [Disulfiram] (67.4445 µM)
fraction of cells in G1 phase [1]: 0.466
fraction of cells in G1 phase [2]: 0.876

CC[C@H](C)C(=O)O[C@H]1C[C@@H](C)C=C2C=C[C@H](C)[C@H](CC[C@@H]3C[C@@H](O)CC(=O)O3)[C@H]21 [Lovastatin] (49.4375 µM)
fraction of cells in G1 phase [3]: 0.402
fraction of cells in G1 phase [1]: 0.698
fraction of cells in G1 phase [2]: 0.747

C[C@]12CCC(=O)C=C1C=C[C@@H]1[C@@H]2CC[C@@]2(C)[C@H]1CC[C@@]21CCC(=O)O1 [Canrenone] (58.7429 µM)
fraction of cells in G1 phase [3]: 0.453
fraction of cells in G1 phase [1]: 0.649
fraction of cells in G1 phase [2]: 0.612

COc1c(N2CCNC(C)C2)c(F)cc2c(=O)c(C(=O)O)cn(C3CC3)c12 (stereo unspecified) [Gatifloxacin] (53.276 µM)
fraction of cells in G1 phase [3]: 0.391
fraction of cells in G1 phase [2]: 0.335

Cc1ccc(C)c(OCCCC(C)(C)C(=O)O)c1 [Gemfibrozil] (79.8911 µM)
fraction of cells in G1 phase [3]: 0.51
fraction of cells in G1 phase [1]: 0.667
fraction of cells in G1 phase [2]: 0.611

COC1=C(OC)C(=O)C(CCCCCCCCCCO)=C(C)C1=O [Idebenone] (59.0933 µM)
fraction of cells in G1 phase [1]: 0.472
fraction of cells in G1 phase [2]: 0.693

C=C1/C(=C\C=C2/CCC[C@]3(C)[C@@H]([C@H](C)/C=C/[C@@H](O)C4CC4)CC[C@@H]23)C[C@@H](O)C[C@@H]1O [Calcipotriene] (48.471 µM)
fraction of cells in G1 phase [1]: 0.375
fraction of cells in G1 phase [2]: 0.634

Clc1ccc(CCC(Cn2ccnc2)Sc2c(Cl)cccc2Cl)cc1 (stereo unspecified) [Butoconazole nitrate] (42.123 µM)
fraction of cells in G1 phase [1]: 0.478
fraction of cells in G1 phase [2]: 0.904

O=C(CCCN1CCC(O)(c2ccc(Cl)cc2)CC1)c1ccc(F)cc1 [Haloperidol HCl] (53.2093 µM)
fraction of cells in G1 phase [3]: 0.462
fraction of cells in G1 phase [1]: 0.762
fraction of cells in G1 phase [2]: 0.617

C[C@@H]1CN(c2c(F)c(N)c3c(=O)c(C(=O)O)cn(C4CC4)c3c2F)C[C@H](C)N1 [Sparfloxacin] (50.9672 µM)
fraction of cells in G1 phase [3]: 0.46
fraction of cells in G1 phase [2]: 0.366
